# Measured values: PubChem BioAssay (NCI)
# About 79,000 compounds went through this panel and 15% of them were active in at least one assay; those are over-represented in the sample as a whole. Values without a mark were called inactive. Calls of active or inactive are those of the source. Cut-off read from the data, not from the text of the source: active = growth inhibition above about 70%; inactive = the rest.
# Legend:
# [1] = NCI Yeast Anticancer Drug Screen. Data for the rad52 strain (AID 147);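 note: 0% = growth of vehicle-treated control cultures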; conditions: S. cerevisiae rad52 mutant growth inhibition, active compounds read high
# How it was run: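 Here a repair-compromised yeast strain receives each compound; its growth is then quantified and normalised to vehicle-only controls.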
# [2] = NCI Yeast Anticancer Drug Screen. Data for the wt1 strain (AID 149);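 note: 0% = growth of vehicle-treated wt1 cultures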; conditions: S. cerevisiae wt1 strain (SPY 50644) growth inhibition, active compounds read high
# How it was run: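 Readout: yeast growth inhibition, normalised to vehicle controls, in the wt1 strain exposed to test compounds.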
# [3] = NCI Yeast Anticancer Drug Screen. Data for the rad50EPP+ strain (AID 151);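 note: 0% = growth of vehicle-treated control cultures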; conditions: S. cerevisiae rad50 mutant strain, active compounds read high
# How it was run: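 Read-out is yeast growth inhibition relative to vehicle; cells used were the rad50EPP+ strain.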
# [4] = NCI Yeast Anticancer Drug Screen. Data for the mgt1 strain (AID 153); conditions: S. cerevisiae mgt1 mutant growth inhibition, active compounds read high
# How it was run: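 Measured: inhibition of mgt1 yeast growth by compound, normalized to vehicle-treated cultures.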
# [5] = NCI Yeast Anticancer Drug Screen. Data for the rad50 strain (AID 155);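 note: 0% = growth of vehicle-only cultures of the same strain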; conditions: S. cerevisiae rad50 strain growth inhibition, active compounds read high
# How it was run: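 Compounds were tested on a yeast strain with an engineered DNA damage repair alteration; the reported value is growth inhibition normalised to vehicle treatment.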
# [6] = NCI Yeast Anticancer Drug Screen. Data for the mec2-1 strain (AID 157); conditions: S. cerevisiae mec2-1 strain, active compounds read high
# How it was run: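 Using mec2-1 yeast: add compound, measure growth, express inhibition versus vehicle-treated cultures.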
# [7] = NCI Yeast Anticancer Drug Screen. Data for the rad14 strain (AID 159);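 note: 0% = growth of vehicle-treated control cultures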; conditions: S. cerevisiae rad14 strain growth inhibition, active compounds read high
# How it was run: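 Compound-treated yeast with a defined DNA-repair lesion; growth inhibition normalised to vehicle-treated cultures.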
# [8] = NCI Yeast Anticancer Drug Screen. Data for the sgs1 mgt1 strain (AID 161);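 note: 0% = growth of cultures given vehicle only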; conditions: S. cerevisiae sgs1 mgt1 strain, active compounds read high
# How it was run: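 Growth of a repair-deficient yeast mutant was monitored after compound treatment and expressed as inhibition relative to vehicle-treated cultures.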
# [9] = NCI Yeast Anticancer Drug Screen. Data for the CLN2oe strain (AID 163);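 note: 0% = growth of vehicle-only control cultures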; conditions: S. cerevisiae CLN2oe strain, active compounds read high
# How it was run: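 Whole-cell yeast growth assay. A strain engineered for altered cell-cycle control received compound, and inhibition relative to vehicle-treated cultures was recorded.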
# [10] = NCI Yeast Anticancer Drug Screen. Data for the cln2 rad14 strain (AID 165);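 note: 0% = growth equal to vehicle treated cultures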; conditions: S. cerevisiae cln2 rad14 strain, active compounds read high
# How it was run: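 Yeast strain cln2 rad14, bearing defects in cell cycle control and DNA repair, serves as the test system; values reflect growth inhibition compared with vehicle.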
# [11] = NCI Yeast Anticancer Drug Screen. Data for the bub3 strain (AID 167); conditions: S. cerevisiae bub3 mutant strain, active compounds read high
# How it was run: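 Growth of a checkpoint-deficient yeast mutant is measured after compound exposure. Values represent inhibition relative to vehicle.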
# [12] = NCI Yeast Anticancer Drug Screen. Data for the wt2 strain (AID 169);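 note: 0% = growth of vehicle-treated yeast cultures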; conditions: S. cerevisiae wt2 strain growth inhibition, active compounds read high
# How it was run: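 Treated yeast vs. vehicle-treated yeast: growth inhibition determined.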
# [13] = NCI Yeast Anticancer Drug Screen. Data for the mlh1 strain (AID 171);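 note: 0% = growth of vehicle-treated control cultures of the same strain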; conditions: S. cerevisiae mlh1 strain growth inhibition, active compounds read high
# How it was run: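 A yeast strain with a defined genetic lesion serves as the test organism. Cultures receive compound or vehicle, and growth is measured.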
# [14] = NCI Yeast Anticancer Drug Screen. Data for the sgs1 strain (AID 173);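 note: 0% = growth of vehicle-only control cultures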; conditions: S. cerevisiae sgs1 mutant, active compounds read high
# How it was run: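 A genetically defined yeast mutant is incubated with the test compound, and its growth is compared to that of the same strain given vehicle.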
# [15] = NCI Yeast Anticancer Drug Screen. Data for the mlh1 rad18 strain (AID 175); conditions: S. cerevisiae mlh1 rad18 strain growth inhibition, active compounds read high
# How it was run: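 Steps: expose repair-defective yeast to compound; measure growth; express inhibition against vehicle-treated controls.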
# [16] = NCI Yeast Anticancer Drug Screen. Data for the rad18 strain (AID 177); conditions: S. cerevisiae rad18 mutant growth inhibition, active compounds read high
# How it was run: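 Measured value is growth inhibition of a yeast strain bearing a DNA repair alteration, referenced to vehicle-treated cells.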
# [17] = at 5.0 µM (retest, dose inferred, filed as 0.5)
# [18] = at 50.0 µM (retest, dose inferred, filed as 5.0)
structure (smiles),measurement,setting,value
CCOC1Oc2ccccc2-c2nc(N)ncc21 (stereo not drawn),growth inhibition,[1]; at 1.2 µM,7%
same,growth inhibition,[1]; at 3.7 µM,6%
same,growth inhibition,[1]; at 11.0 µM,3%
same,growth inhibition,[1]; at 33.0 µM,3%
same,growth inhibition,[1]; at 100.0 µM,-5%
same,growth inhibition,[2]; at 1.2 µM,-4%
same,growth inhibition,[2]; at 3.7 µM,-1%
same,growth inhibition,[2]; at 11.0 µM,1%
same,growth inhibition,[2]; at 33.0 µM,-1%
same,growth inhibition,[2]; at 100.0 µM,-14%
same,growth inhibition,[3]; at 1.2 µM,0%
same,growth inhibition,[3]; at 3.7 µM,-1%
same,growth inhibition,[3]; at 11.0 µM,-5%
same,growth inhibition,[3]; at 33.0 µM,-3%
same,growth inhibition,[3]; at 100.0 µM,-12%
same,growth inhibition,[4]; at 1.2 µM,-2%
same,growth inhibition,[4]; at 3.7 µM,10%
same,growth inhibition,[4]; at 11.0 µM,4%
same,growth inhibition,[4]; at 33.0 µM,9%
same,growth inhibition,[4]; at 100.0 µM,6%
same,growth inhibition,[5]; at 1.2 µM,-2%
same,growth inhibition,[5]; at 3.7 µM,-13%
same,growth inhibition,[5]; [17],17%
same,growth inhibition,[5]; at 11.0 µM,-5%
same,growth inhibition,[5]; at 33.0 µM,0%
same,growth inhibition,[5]; [18],75% (active)
same,growth inhibition,[5]; at 50.0 µM,88.3% (active)
same,growth inhibition,[5]; at 100.0 µM,-33%
same,growth inhibition,[6]; at 1.2 µM,13%
same,growth inhibition,[6]; at 3.7 µM,6%
same,growth inhibition,[6]; [17],3%
same,growth inhibition,[6]; at 11.0 µM,-2%
same,growth inhibition,[6]; at 33.0 µM,-8%
same,growth inhibition,[6]; [18],39%
same,growth inhibition,[6]; at 50.0 µM,85.4% (active)
same,growth inhibition,[6]; at 100.0 µM,-15%
same,growth inhibition,[7]; at 1.2 µM,-3%
same,growth inhibition,[7]; at 3.7 µM,-5%
same,growth inhibition,[7]; at 11.0 µM,-4%
same,growth inhibition,[7]; at 33.0 µM,-1%
same,growth inhibition,[7]; at 100.0 µM,-4%
same,growth inhibition,[8]; [17],10%
same,growth inhibition,[8]; [18],85% (active)
same,growth inhibition,[8]; at 50.0 µM,-4.55%
same,growth inhibition,[9]; at 1.2 µM,7%
same,growth inhibition,[9]; at 3.7 µM,4%
same,growth inhibition,[9]; at 11.0 µM,-14%
same,growth inhibition,[9]; at 33.0 µM,-27%
same,growth inhibition,[9]; at 100.0 µM,1%
same,growth inhibition,[10]; [17],22%
same,growth inhibition,[10]; [18],37%
same,growth inhibition,[10]; at 50.0 µM,-20.9%
same,growth inhibition,[11]; at 1.2 µM,4%
same,growth inhibition,[11]; at 3.7 µM,-7%
same,growth inhibition,[11]; [17],2%
same,growth inhibition,[11]; at 11.0 µM,-12%
same,growth inhibition,[11]; at 33.0 µM,-5%
same,growth inhibition,[11]; [18],23%
same,growth inhibition,[11]; at 50.0 µM,-16.8%
same,growth inhibition,[11]; at 100.0 µM,-9%
same,growth inhibition,[12]; at 1.2 µM,-3%
same,growth inhibition,[12]; at 3.7 µM,-7%
same,growth inhibition,[12]; at 11.0 µM,-7%
same,growth inhibition,[12]; at 33.0 µM,-2%
same,growth inhibition,[12]; at 100.0 µM,-10%
same,growth inhibition,[13]; at 1.2 µM,11%
same,growth inhibition,[13]; at 3.7 µM,16%
same,growth inhibition,[13]; at 11.0 µM,1%
same,growth inhibition,[13]; at 33.0 µM,4%
same,growth inhibition,[13]; at 100.0 µM,-1%
same,growth inhibition,[14]; at 1.2 µM,3%
same,growth inhibition,[14]; at 3.7 µM,11%
same,growth inhibition,[14]; at 11.0 µM,5%
same,growth inhibition,[14]; at 33.0 µM,-9%
same,growth inhibition,[14]; at 100.0 µM,-9%
same,growth inhibition,[15]; [17],12%
same,growth inhibition,[15]; [18],76% (active)
same,growth inhibition,[15]; at 50.0 µM,-21.9%
same,growth inhibition,[16]; at 1.2 µM,4%
same,growth inhibition,[16]; at 3.7 µM,7%
same,growth inhibition,[16]; at 11.0 µM,-1%
same,growth inhibition,[16]; at 33.0 µM,3%
same,growth inhibition,[16]; at 100.0 µM,-2%
